Screening data: PubChem BioAssay, several laboratories
ARNT-TACC3 inh: ARNT/TACC3 interaction disruption. Q9Y6A5. inhibition, % at 9.99 µM. hit rate 0.66% among 390,000. AlphaScreen His-ARNT PAS-B/GST-TACC3 binding, luminescence; TACC3 fragment carries E629A point mutation;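 active means mean inhibition of replicates at least 50% and at least half of replicates each reaching 50%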;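 further: 0% = complete ARNT plus TACC3 wells and 100% = ARNT alone without TACC3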
aDG glyco act: alpha-DG glycosylation activation. hit rate 0.22% among 360,000. activation, % at 10 µM. AID 624168. Pro5-aDG cells, alpha-DG glycosylation AlphaScreen (IIH6); 0% Pro5, 100% B10-LARGE cell signal;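 active means activation of at least 8% versus controls, or a plate z-score of at least 8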;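 further: Pro5 are CHO cells carrying HIG-tagged alpha-DG that lacks glycosylation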
Vif imaging: HIV Vif inhibition. inhibition, % at 7.49 µM. AID 602346. HEK293T cells, Vif self-association by quenched fluorescence, imaging, 24 h. hit rate 0.35% among 340,000; in the data active means inhibition above about 50%, passing the limit was not always enough
H9c2 protect: modulators protecting cardiomyocytes from myocardial damage | protection from H2O2 cell death, % at 20 µM | H9c2 cardiomyocytes, H2O2 injury protection, ATPLite, 2 h | AID 588492 | hit rate 0.63% among 360,000;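 active means compounds giving at least 50% protection of heart cells from peroxide-induced death in the single-dose screen, raw or plate-pattern-corrected value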;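 further: 0% = DMSO wells with peroxide and 100% = DMSO wells without peroxide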
N-glyco inh: N-linked glycosylation inhibition; D54 ERlucT glycosylation luciferase reporter, 24 h; percent of 100 nM tunicamycin response; reporter increase, % at 12.5 µM; hit rate 0.23% among 360,000;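 active means mean luciferase reporter signal, scaled so untreated is 0 and the glycosylation-blocking control 100, at or above a set limit in every replicate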;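 further: luciferase carries N-glycosylation sites so blocking glycosylation raises the light; 0% = median of neutral control wells and 100% = median of 100 nM tunicamycin wells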
Starred values were filed as active, the others as inactive; · = no result shown; + = active, no number. Shown are actives, neighbours in structure and some others; about 1.7% of the full set was active somewhere.

SMILES | ARNT-TACC3 inh | aDG glyco act | Vif imaging | H9c2 protect | N-glyco inh
COc1cc(/C=C2/CC/C(=C/c3ccc(O)c(OC)c3)C2=O)ccc1O | -1 | 0 | -2 | 70* | 15
N#Cc1c(NC(=O)C2CC(c3c(F)cccc3Cl)=NO2)sc2c1CCC2 (configuration not stated) | 1 | 0 | 3 | -12 | -1
Cc1ccc(C(=O)Oc2ccc(Cl)c3cccnc23)cc1[N+](=O)[O-] | 17 | 0 | -8 | 53* | 6
COc1ccc(C(=O)c2sc3nc(C)cc(-c4cccs4)c3c2N)cc1 | · | 1 | 0 | -5 | -5
CSCC[C@H](NC(=O)OC(C)(C)C)C(=O)N/N=C/c1cccc2cccnc12 | 62* | 0 | -13 | 52* | 3
COC(=O)c1ccc(CSc2ccc3nnc(-c4cccc(F)c4)n3n2)o1 | 1 | 0 | -4 | 105* | 1
O=C(COC(=O)c1ccc(Cl)c(S(=O)(=O)NCc2ccccc2)c1)NC1CC1 | -2 | 0 | 77* | -2 | 0
COc1cccc(S(=O)(=O)N[C@H]2CC[C@@H](CCn3cc(-c4ccccc4)nn3)O[C@@H]2CO)c1 | 3 | · | · | · | ·
CC(C)C#Cc1ccc2c(c1)O[C@H](CN(C)C(=O)c1ccncc1)[C@@H](C)CN([C@@H](C)CO)S2(=O)=O | 1 | · | · | · | ·
COc1ccc(S(=O)(=O)N(C)C[C@H]2Oc3ccc(NS(=O)(=O)c4c(C)noc4C)cc3CC(=O)N([C@H](C)CO)C[C@@H]2C)cc1 | 1 | · | · | · | ·
COc1cc(C(=O)N/N=C/c2ccc(OC(=O)c3ccccc3Cl)cc2)ccc1O | · | 0 | · | 52* | ·
Cc1cccc(Oc2ncnc(N)c2[N+](=O)[O-])c1C | -32 | 0 | 1 | -1 | 1
O=C(N[C@H]1CC[C@H](CCn2cc(C3CCCCC3)nn2)O[C@@H]1CO)c1cccnc1 | 2 | · | · | · | ·
C[C@@H]1CN([C@@H](C)CO)C(=O)Cc2cc(NC(=O)Nc3ccc(F)cc3)ccc2O[C@@H]1CN(C)S(=O)(=O)c1ccc(F)cc1 | -6 | · | · | · | ·
CCOc1ccc(CC(=O)Nc2sc(Cc3ccccc3)c(C)c2C(N)=O)cc1OCC | -8 | 0 | 58* | 6 | 0
NC(=O)c1c(NC(=O)c2ccc(S(=O)(=O)N3CCOCC3)cc2)sc2c1CCCCC2 | -7 | 0 | 5 | -11 | 1
COc1ccc2cc(C(=O)N/N=C/c3sc4ccccc4c3O)ccc2c1 | 64* | 0 | -2 | 20 | -8
CCOC(=O)c1cc(C#N)c(SCC(=O)c2cc(C#N)c(SC)nc2C)[nH]c1=O | 5 | 0 | 17 | 76* | 1
Cc1cccc(C(C)C)c1NC(=O)C(C)OC(=O)Cc1n[nH]c(=O)c2ccccc12 (configuration not stated) | -1 | 0 | 6 | 71* | 1
Nc1nc(CN2CCCCCC2)nc(Nc2ccc(F)cc2)n1 | 48* | 0 | · | 14 | 0
CCCc1cc(=O)oc2cc(OC(=O)CN3C(=O)NC4(CCCC4)C3=O)ccc12 | -4 | 0 | 11 | 61* | -1
COCC(=O)N(C)C[C@@H]1Oc2ncc(-c3cccc(OC)c3)cc2C(=O)N([C@@H](C)CO)C[C@H]1C | 16 | · | · | · | ·
CCOC(=O)/C(C#N)=C/c1cc(C)n(-c2ccc(C)cc2)c1C | 2 | 0 | 71* | -8 | -13
Cc1ccc(S(=O)(=O)N(C)C[C@H]2Oc3c(NS(C)(=O)=O)cccc3C(=O)N([C@@H](C)CO)C[C@@H]2C)cc1 | -4 | · | · | · | ·
O=C(Cc1n[nH]c(=O)c2ccccc12)Nc1cc(Cl)ccc1-n1cncn1 | -5 | 0 | -15 | 18 | -1
COc1ccc(CNC(=O)C[C@@H]2CC[C@H]3[C@@H](COc4ccc(NC(=O)C5CC5)cc4C(=O)N3C)O2)cc1 | + | · | · | · | ·
C=CCOC(=O)COc1ccc2c3c(c(=O)oc2c1)CCCC3 | · | 0 | 8 | 87* | 2
Cc1ccc2oc(C(=O)NCc3ncc(C)[nH]3)c(C)c2c1 | -1 | 0 | 9 | -1 | 29*
Cc1cc(-c2nnc3n2N=C(c2ccccc2)CS3)n[nH]1 | 5 | 0 | -1 | 6 | 3
COc1cccc(CNC(=O)[C@H]2[C@H](CO)[C@H]3Cn4c(ccc(-c5cccc(OC)c5)c4=O)[C@H]3N2C)c1 | 3 | · | · | · | ·
